Screening results as filed in PubChem BioAssay.
A selection: hits, their analogues and other compounds. The true share with any hit is near 7.6%.
KCNH2 WT inh: qHTS for Inhibitors of KCHN2 3.1: Wildtype qHTS | 340,000 tested, 0.37% active | U2OS, BacMam KCNH2, thallium flux FluxOr; stronger effect = lower value | AID 720551, 2013 | activity change, % at 1.84 µM;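 active = maximum activity change below -70%; inconclusive = maximum activity change between -70% and -50%; inactive = maximum activity change above -50%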
Target sequence (Q12809 whole entry, looked up): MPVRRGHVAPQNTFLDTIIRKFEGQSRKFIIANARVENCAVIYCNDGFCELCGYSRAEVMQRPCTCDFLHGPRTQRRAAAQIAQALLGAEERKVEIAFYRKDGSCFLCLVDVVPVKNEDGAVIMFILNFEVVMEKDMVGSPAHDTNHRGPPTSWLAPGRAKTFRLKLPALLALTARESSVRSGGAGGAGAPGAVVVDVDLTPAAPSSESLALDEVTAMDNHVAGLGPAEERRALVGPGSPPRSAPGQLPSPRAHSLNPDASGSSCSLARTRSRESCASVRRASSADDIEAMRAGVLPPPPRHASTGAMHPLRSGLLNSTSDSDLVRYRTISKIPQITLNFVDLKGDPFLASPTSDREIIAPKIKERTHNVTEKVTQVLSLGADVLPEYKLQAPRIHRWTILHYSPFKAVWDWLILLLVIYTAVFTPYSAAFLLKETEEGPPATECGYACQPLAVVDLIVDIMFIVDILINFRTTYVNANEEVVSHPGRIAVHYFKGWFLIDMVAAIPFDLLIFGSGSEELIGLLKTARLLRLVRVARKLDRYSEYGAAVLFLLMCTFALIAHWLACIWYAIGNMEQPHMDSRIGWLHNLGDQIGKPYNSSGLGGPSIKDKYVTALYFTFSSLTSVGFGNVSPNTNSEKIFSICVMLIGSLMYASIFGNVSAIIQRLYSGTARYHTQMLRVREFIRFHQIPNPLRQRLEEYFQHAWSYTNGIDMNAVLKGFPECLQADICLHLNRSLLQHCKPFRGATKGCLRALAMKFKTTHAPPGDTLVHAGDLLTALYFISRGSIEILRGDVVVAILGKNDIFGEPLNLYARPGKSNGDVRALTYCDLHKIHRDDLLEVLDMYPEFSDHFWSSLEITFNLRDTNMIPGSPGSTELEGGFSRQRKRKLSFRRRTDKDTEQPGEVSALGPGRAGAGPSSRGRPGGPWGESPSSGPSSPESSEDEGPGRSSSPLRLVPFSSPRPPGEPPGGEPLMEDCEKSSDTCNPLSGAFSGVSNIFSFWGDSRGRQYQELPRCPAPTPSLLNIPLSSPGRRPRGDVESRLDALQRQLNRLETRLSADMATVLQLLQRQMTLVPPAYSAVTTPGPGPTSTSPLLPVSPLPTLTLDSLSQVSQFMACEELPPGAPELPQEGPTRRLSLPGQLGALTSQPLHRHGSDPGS
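U2OS cells transduced with wild-type KCNH2 virus are loaded with FluxOr dye for 45 min, and thallium flux is measured in kinetic reads before and after stimulation buffer. Rate constants are normalized to DMSO controls.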
KB-V1 cytotox: qHTS assay for MDR1-selective chemotherapeutics: Primary screen using the drug-selected MDR subline cells KB-V1. KB-V1 MDR cells viability, CellTiter-Glo, 72 h. Potency, µM (top dose mostly 46.1 µM), usual class: cytotoxic. 400,000 tested, 3.4% active. AID 1347076, 2019; note: nearly all actives have a fitted effect of over 60% in size
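Following 72 h at 37 degrees C with compound, KB-V1 cell viability was read by CellTiter-Glo luminescence, medium being phenol-red-free DMEM plus 10% FBS; concentration-response parameters came from normalized, curve-fitted qHTS data.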
KB-3-1 cytotox: qHTS assay for MDR1-selective chemotherapeutics: Primary screen using the parental adenocarcinoma cell KB-3-1 | KB-3-1 viability, CellTiter-Glo ATP luminescence, 72 h | Potency, µM (doses to about 46.1 µM), most hits filed as cytotoxic | 400,000 tested, 1.4% active | AID 1347075, 2019; note: nearly all actives have a fitted effect of over 60% in size
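Parental KB-3-1 viability, qHTS format: 72 h compound exposure, 37 °C; CellTiter-Glo; media-only wells and DMSO plates as controls; concentration-effect fits on corrected data.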
MCF10A rereplic: A quantitative high throughput screen for small molecules that induce DNA re-replication in MCF 10a normal breast cells; MCF 10A DNA re-replication, Hoechst nuclear intensity, 48 h; Potency, µM (doses to about 46.1 µM), actives largely listed as activators; 350,000 tested, 2.9% active; AID 624296, 2012; note: nearly all actives have a fitted effect of over 50% in size
SW480 rerep: A quantitative high throughput screen for small molecules that induce DNA re-replication in SW480 colon adenocarcinoma cells. 340,000 tested, 1.8% active. Potency, µM (doses to about 46.1 µM), most hits filed as activators. AID 624297, 2012. SW480 DNA re-replication, Hoechst DNA content imaging, 48 h; note: nearly all actives have a fitted effect of over 55% in size
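First, 250 cells per well were seeded. Next, compound or vehicle (23 nL) was pinned in, plates sat 48 hr at 37 C. Finally Hoechst was added for 40 min before fluorescence scanning.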
KCNH2 3.1 inh: qHTS for Inhibitors of KCHN2 3.1: Mutant qHTS | U2OS KCNH2 3.1, thallium flux FluxOr; stronger effect = lower value | activity change, % (tested at about 1.8 µM) | 340,000 tested, 0.95% active;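 active = maximum activity change below -70%; inconclusive = maximum activity change from -70% to -50%; inactive = maximum activity change above -50%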;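 note: thallium influx rate constant from kinetic fluorescence after stimulation buffer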
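FluxOr-based Tl+ influx in U2OS cells transduced with KCNH2 3.1 virus; rate constants normalized to DMSO controls.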
Of the large screens only hits and unclear results are named; the others gave an inactive call. Unless noted, calls come from the whole dose curve; as a rule, active = well fitted curve in the direction sought with a large enough effect; inconclusive = small, poorly fitted or top-dose-only effect, or another doubt; inactive = no such curve, though single readings can be large; an effect the other way counts as inactive or inconclusive.

COc1ccc(/C=C2\CCn3c2nc2ccccc2c3=O)cc1OC	none
N/C(=N\O)c1ccc([N+](=O)[O-])s1	none
Cc1cccc(OCCCN2CCCCCC2)c1	none
COC(=O)c1ccccc1NC(=O)CSc1nc(C)cc(C)n1	none
COc1ccc(CSc2nnnn2-c2ccccc2)cc1	none
c1ccc(-c2oc3ncnc(NCCCN4CCOCC4)c3c2-c2ccccc2)cc1	KB-V1 cytotox inconclusive, KB-3-1 cytotox inconclusive, MCF10A rereplic inconclusive
Cc1ccccc1-n1cnc2cc(NCc3cccs3)ccc21	KB-3-1 cytotox inconclusive, MCF10A rereplic inconclusive, SW480 rerep 18µM
COc1nc(-c2cccs2)cc(-c2ccc(C)cc2)c1C#N	KB-V1 cytotox 11.2µM, KB-3-1 cytotox 15.8µM, MCF10A rereplic inconclusive, SW480 rerep 3.98µM
COc1ccc(C2/C(=C(/O)c3ccccc3)C(=O)C(=O)N2CC(C)O)c(OC)c1 (stereo unspecified)	none
Cc1cccc(-c2noc(-c3ccc(Cl)cc3[N+](=O)[O-])n2)c1	KB-V1 cytotox inconclusive, MCF10A rereplic inconclusive
COCCNc1oc(-c2ccc(C)cc2)nc1C#N	KB-V1 cytotox 23µM
COc1ccccc1N1CCN(Cc2ccc(O)c3ncccc23)CC1	KB-V1 cytotox inconclusive, KB-3-1 cytotox 5.17µM, MCF10A rereplic inconclusive, SW480 rerep inconclusive
CCN(CC)C(=O)C1=C(C)N(Cc2ccccc2)C(=O)C(CC(=O)NCCc2ccccn2)C1 (stereo unspecified)	none (no result: MCF10A rereplic, SW480 rerep)
C[C@@H]1CC=C[C@@H]2[C@H]1C(=O)N(Cc1ccccc1)[C@H]2c1ccccc1Br	KB-V1 cytotox inconclusive, KB-3-1 cytotox inconclusive, MCF10A rereplic inconclusive, SW480 rerep inconclusive
c1ccc2c(c1)nc1n2CCN1CCN1CCCC1	KB-V1 cytotox inconclusive
c1cnc(-c2noc(CN3CCN(C4CCCC4)CC3)n2)cn1	none
Cc1cc(C)c(S(=O)(=O)c2ccccc2)c(N2CCOCC2)n1	none
CCOC(=O)C1CCN(Cc2ccc(O)c3ncccc23)CC1	KB-V1 cytotox 16.4µM, KB-3-1 cytotox 23.1µM, MCF10A rereplic 4.11µM, SW480 rerep 0.92µM
COc1ccc(C(=O)/C=C/C(=O)N(CC(=O)NC2CCCCC2)CC2CCCO2)c(O)c1 (stereo unspecified)	KB-V1 cytotox inconclusive, KB-3-1 cytotox inconclusive, MCF10A rereplic 12µM
O=C(CNC(=O)c1ccc(F)cc1)OCc1cc(=O)n2nc(C3CCCCC3)sc2n1	KB-V1 cytotox inconclusive (no result: KCNH2 WT inh, MCF10A rereplic, SW480 rerep, KCNH2 3.1 inh)
CC(C)(C)n1nc(-c2ccc(F)cc2)c2c(N)ncnc21	none
c1ccc2c(N3CCOCC3)nc(-c3ccncc3)nc2c1	KB-V1 cytotox 13µM, KB-3-1 cytotox inconclusive
COc1cc(NC(=O)c2ccccc2Cl)c2ncccc2c1	KB-V1 cytotox inconclusive, KB-3-1 cytotox inconclusive, MCF10A rereplic 4.6µM, SW480 rerep inconclusive
Cc1cc(C)n2nc(Sc3ncccc3[N+](=O)[O-])nc2n1	none
Cc1cccc(NC(=S)NNC(=O)CCn2cc(C)cn2)c1	SW480 rerep inconclusive
COc1ccc(N=C2SC(CC(=O)Nc3ccc(OC)cc3OC)C(=O)N2C)cc1 (stereo unspecified)	KB-V1 cytotox 18µM
N=c1c2ccccc2nnn1-c1ccc(C(F)(F)F)cc1	MCF10A rereplic inconclusive
O=C(C[n+]1ccccc1Cl)c1ccccc1	none (no result: KCNH2 WT inh, MCF10A rereplic, SW480 rerep, KCNH2 3.1 inh)
Cc1ccc(-c2nnc(CSc3nnc(COc4ccccc4)n3-c3ccc(C)cc3)o2)cc1	KB-V1 cytotox inconclusive, MCF10A rereplic 23µM, SW480 rerep inconclusive
COC(=O)[C@@]12C[C@@H](CC(=O)N3CCCC3)C(=O)N(Cc3cccc4ccccc34)C1=CCC(C)(C)C2	KB-V1 cytotox 13µM, KB-3-1 cytotox inconclusive (no result: KCNH2 WT inh, MCF10A rereplic, SW480 rerep, KCNH2 3.1 inh)
CC1(C)CC[C@]2(C(=O)n3ccnc3)CC[C@]3(C)[C@H](C(=O)C=C4[C@@]5(C)C=C(C#N)C(=O)C(C)(C)[C@@H]5CC[C@]43C)[C@@H]2C1	KB-V1 cytotox inconclusive, KB-3-1 cytotox inconclusive, MCF10A rereplic 0.52µM, SW480 rerep inconclusive
Cc1cccc(NC(=S)NNC(=O)c2csc3c2CCC(C)C3)c1 (stereo unspecified)	KB-V1 cytotox 23.1µM, MCF10A rereplic inconclusive
Cc1cc(C)n(-c2nc(NC(C)C)nc(NC(C)C)n2)n1	KB-V1 cytotox inconclusive, SW480 rerep 2.9µM
CSc1ncc(C(=O)Nc2cccc(C)c2C)c(-c2ccccc2)n1	none (no result: KCNH2 WT inh, MCF10A rereplic, SW480 rerep, KCNH2 3.1 inh)
CCOC(=O)/C(=C\c1ccc(Cl)cc1)c1nc2sc(C)c(C)c2c(=O)[nH]1	KB-V1 cytotox inconclusive, KB-3-1 cytotox inconclusive, MCF10A rereplic 5.2µM, SW480 rerep inconclusive
CCCCCCCNC(=O)c1ccc(N2CCC3(CC2)OCCO3)c([N+](=O)[O-])c1	KB-V1 cytotox 9.2µM
CCOc1ccc(C(C)=O)cc1CSC(=N)N	none
CCn1c(COc2ccc(Cl)cc2Cl)nc2ccccc21	none (no result: KCNH2 WT inh, MCF10A rereplic, SW480 rerep, KCNH2 3.1 inh)
O=C(NNS(=O)(=O)c1ccc(CCCl)cc1)C(O)(c1ccccc1)c1ccccc1	KB-V1 cytotox 16µM
Cc1cc(C)n(S(=O)(=O)/C=C/c2ccccc2)n1	KCNH2 WT inh -88, KB-V1 cytotox inconclusive, KB-3-1 cytotox inconclusive, MCF10A rereplic 16µM, SW480 rerep inconclusive
Cc1cccc(C(=O)Nc2ccc(C(=O)/C=C/c3cccnc3)cc2)c1	KB-V1 cytotox inconclusive, MCF10A rereplic inconclusive, SW480 rerep 20.6µM
O=S(=O)(CCc1ccccc1)CS(=O)(=O)CCc1ccccc1	none
CSc1ccccc1C(=O)N1CCC(n2nccc2NC(=O)C(C)(C)C)CC1	none
COc1ccccc1N1CCN(C(=O)CSc2ncnc3scc(-c4ccccc4)c23)CC1	KB-V1 cytotox inconclusive, KB-3-1 cytotox inconclusive
O=C1c2ccccc2C(=O)c2c(NCc3cccnc3)cccc21	KB-V1 cytotox 8.2µM
CC(C)C(Cl)=NOC(=O)Nc1ccc(S(N)(=O)=O)cc1	MCF10A rereplic 2.9µM, SW480 rerep inconclusive (no result: KCNH2 3.1 inh)
O=C(c1ccccc1)N1CCN(c2ccc([N+](=O)[O-])c(NCc3cccnc3)c2)CC1	KB-V1 cytotox 2.59µM, KB-3-1 cytotox inconclusive
Cc1ccc(Cl)cc1N(CC(=O)Nc1cccc(N(C)S(C)(=O)=O)c1)S(C)(=O)=O	none
CCOC(=O)c1c(NC(=O)CSc2nnc3c(n2)[nH]c2ccccc23)sc2c1CCN(C)C2	MCF10A rereplic inconclusive, SW480 rerep inconclusive
